Reference: PubChem BioAssay (NCATS)
“And” between values parts separate entries of the source, which are not always exact repeats. Identical values can stand only once. Records with an inconclusive call do not appear. The source made the active and inactive calls. Unless noted, calls follow the shape of the dose curve; as a rule, active = well fitted curve in either direction with a large enough effect (not every such curve was filed as active); inconclusive = small, poorly fitted or top-dose-only effect, or another doubt; inactive = flat fitted curve, though single readings scatter.

Key:
[1] = qHTS Assay for Lipid Storage Modulators (AID 1519; calls by dose curve); details: Drosophila S3 cells, BODIPY lipid droplet/cell ratio, laser cytometry, cells loaded with oleic acid
How it was run: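 Cells seeded at 5,000 per well were treated with compounds over a concentration series and loaded with oleic acid (400 uM, as added). Lipid droplet fluorescence (488 nm excitation, 500-530 nm channel) was read by laser-scanning cytometry and normalized to 20 uM Triacsin C.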

[2] = target: Voltage-gated inwardly rectifying potassium channel KCNH2 (Homo sapiens) (UniProt Q12809); assay: qHTS Assay for Small Molecule Inhibitors of the Human hERG Channel Activity (AID 588834; active = well fitted curve in the direction sought with a large enough effect; an effect the other way counts as inactive or inconclusive;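 also: U2OS cells transduced with hERG by BacMam; top concentration of the series differs between compounds; % is scaled to controls: 0 for no effect and ±100 for the full control effect; lower thallium flux fluorescence means stronger hERG block; nearly all actives have a fitted effect of over 50% in size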); details: U2OS BacMam hERG, FluxOR thallium flux fluorescence; series mostly up to 92.2 µM
How it was run: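 Cells were infected with hERG-BacMam virus for 4 hrs at room temperature, grown overnight, then seeded at 2000/well. After dye loading and roughly 10 min compound treatment, thallium influx was triggered and fluorescence recorded.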

[3] = AP1 Signaling Pathway (AID 357); details: ME-180 AP-1-bla reporter, EGF-induced, beta-lactamase ratio, 5 h; series mostly up to 17.2 µM;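 also: ME-180 reporter cells stimulated with EGF at its EC50 level; % is scaled to controls: 0 for no effect and ±100 for the full control effect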
How it was run: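 Cells are seeded overnight, exposed to compound titrations and an EC50 level of EGF for 5 hours at 37 °C, then loaded with CCF4 dye for 2.5 hours. Beta-lactamase activity under the AP-1 element is read as a blue/green ratio.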

[4] = target: Cytochrome P450 1A2 (Homo sapiens) (UniProt P05177); assay: p450-cyp1a2 (AID 410; calls by dose curve; also: potency is read from the fitted curve at half-maximal effect;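 as to activity change, negative = inhibition: -100% = full effect of reference inhibitor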); details: recombinant CYP1A2, luciferin-ME demethylation, luminescence; series mostly up to 25.6 µM
How it was run: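 20nM CYP1A2, 100uM Luciferin-ME (=Km), 100mM KPO4; cpd 10 min RT; +NADPH regen, 60 min RT; stop/detect 20 min; luminescence. Normalized to furafylline 57 uM = full inhibition.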

[5] = Stat Signaling Pathway (AID 446); details: ME-180 (cervical carcinoma) SIE beta-lactamase reporter, IL-6 stimulated, 5 h; series mostly up to 17.2 µM;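 also: ME-180 cervical cancer cells given 40 pM IL-6 alongside compound; SIE-controlled beta-lactamase reporter measured as 460/530 nm FRET emission ratio; % is scaled to controls: 0 for no effect and ±100 for the full control effect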
How it was run: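 Compound effects on IL-6-induced STAT reporter activity were measured in ME-180 cells. After overnight culture, cells were co-treated with 40 pM IL-6 for 5 hrs before beta-lactamase substrate loading at room temperature.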

[6] = target: Glucocorticoid receptor (Homo sapiens) (UniProt P04150); assay: GR-EFC Redistribution (AID 451; calls by dose curve; also: potency is read from the fitted curve at half-maximal effect); details: CHO-K1 GR-EFC translocation, beta-gal luminescence, 2 h
How it was run: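 CHO-K1 cells stably expressing nuclear-localized β-gal enzyme acceptor and GR fused C-terminally to the enzyme donor fragment; ligand-driven nuclear translocation restores β-gal by complementation. Compounds titrated up to 46 uM final, 2 h at 37 °C; luminescence read.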

[7] = target: Mitogen-activated protein kinase 10 (Mus musculus) (UniProt Q61831); assay: JNK3 AlphaScreen Assay (AID 530); details: JNK3 lysate, c-Jun phosphorylation; series mostly up to 57.1 µM;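 also: kinase came from lysate of stimulated human HepG2 cells; signal reports phosphorylation of biotinylated GST-cJun 1-79 at Ser73 with 10 µM ATP; % is scaled to controls: 0 for no effect and ±100 for the full control effect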
How it was run: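 Biotinylated GST-cJun(1-79) served as substrate for JNK3 in HepG2 lysates stimulated with IL-1beta and TNF-alpha. ATP was 10 uM final, pH 7.6. Ser73 phosphorylation was quantified by AlphaScreen (680 nm excitation).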

[8] = target: Cytochrome P450 3A4 (Homo sapiens) (UniProt P08684); assay: qHTS Assay for Activators of Cytochrome P450 3A4 (AID 885; active = well fitted curve in the direction sought with a large enough effect; an effect the other way counts as inactive or inconclusive; also: nearly all actives have a fitted effect of over 65% in size); details: recombinant CYP3A4, Luciferin-PPXE luminescence, 60 min; series mostly up to 57.1 µM
How it was run: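 CYP3A4 activity: Luciferin-PPXE O-dealkylation, 25uM substrate, 200mM KPO4, RT throughout. Read-out is luciferase luminescence; higher values reflect activation.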

[9] = Primary qHTS for small molecule stabilizers of the endoplasmic reticulum resident proteome: Secreted ER Calcium Modulated Protein (SERCaMP) assay (AID 1508630; active = well fitted curve in the direction sought with a large enough effect; an effect the other way counts as inactive or inconclusive; also: % is scaled to controls: 0 for no effect and ±100 for the full control effect); details: SH-SY5Y GLuc-SERCaMP (Gaussia luciferase released on ER calcium loss) secretion, thapsigargin, luminescence; series mostly up to 38.4 µM
How it was run: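 The SH-SY5Y reporter protocol was run at 3 concentrations up to 38.3 uM (primary) or 11 concentrations (follow-up): 16 h compound, 100 nM thapsigargin for 4 h, then extracellular luciferase luminescence.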

[10] = NFAT Signaling Pathway (AID 444); details: Jurkat NFAT-bla M1, carbachol, beta-lactamase ratio, 5 h
How it was run: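 Jurkat cells carrying an NFAT-driven β-lactamase reporter and co-transfected muscarinic M1 receptor were treated with compound plus carbachol (1 uM final, an EC50 level) for 5 h at 37 °C. CCF4 loading followed for 1 h at RT; 460/530 nm ratio gave %activity.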

[11] = target: Glucocorticoid receptor (Homo sapiens) (UniProt P04150); assay: GR-GFP Redistribution (AID 450;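 active = compounds whose dose series gives a full or clear partial fitted curve of increased nuclear translocation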; also: potency is read from the fitted curve at half-maximal effect); details: U2OS GR-GFP nuclear translocation, laser cytometry, 2 h
[12] = target: 3',5'-cyclic-AMP phosphodiesterase 4B (Homo sapiens) (UniProt Q07343); assay: qHTS Assay for Inhibitors of PDE-IV (AID 607; active = well fitted activation curve with a large enough effect in the main read-out, with a control signal flat, not every such curve was filed as active; also: % of control where 0% means no effect); details: HEK293 ACTOne CNG channel cells, membrane potential fluorescence; series mostly up to 22.9 µM
How it was run: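 ACTOne HEK293 cells carry a modified cAMP-gated CNG channel and express endogenous PDE4; plated 1000 cells/well, compounds up to 22.9 uM final. Membrane-potential dye fluorescence (ex 535/em 590) was read; parental cells received 10 uM forskolin + 100 uM RO 20-1724.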

[13] = qHTS profiling for inhibitors of Plasmodium falciparum proliferation (AID 504749; active = well fitted curve in the direction sought with a large enough effect; an effect the other way counts as inactive or inconclusive;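 also: 0% = DMSO vehicle and full inhibition = artemisinin control; nearly all actives have a fitted effect of over 60% in size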); details: P. falciparum in erythrocytes, SYBR Green DNA, 72 h, at 12.8 µM (top of the series)
How it was run: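 Fluorescence of SYBR Green-bound parasite DNA, read at 485/535 nm, served as the growth measure. Infected erythrocytes were cultured with compound 72 h; artemisinin (0.29 uM) and DMSO wells defined the normalization range.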

[14] = target: Cytochrome P450 3A4 (Homo sapiens) (UniProt P08684); assay: qHTS Assay for Inhibitors and Substrates of Cytochrome P450 3A4 (AID 884; active = well fitted curve in the direction sought with a large enough effect; an effect the other way counts as inactive or inconclusive; also: % is scaled to controls: 0 for no effect and ±100 for the full control effect; nearly all actives have a fitted effect of over 50% in size); details: recombinant CYP3A4, Luciferin-PPXE luminescence; series mostly up to 57.1 µM
How it was run: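 Luminescent readout of luciferin produced by CYP3A4 (20 nM) dealkylation of Luciferin-PPXE, 25 uM (its KM). NADPH-driven reaction ran 60 min at RT after 10 min compound preincubation; data scaled to 57 uM ketoconazole as 100% inhibition.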

[15] = target: Ubiquitin carboxyl-terminal hydrolase 1 (Homo sapiens) (UniProt O94782); assay: Inhibitors of USP1/UAF1: Pilot qHTS (AID 504865; active = well fitted curve in the direction sought with a large enough effect; an effect the other way counts as inactive or inconclusive;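 also: rhodamine fluorescence freed from ubiquitin-rhodamine substrate followed over time; top concentration of the series differs between compounds; % is scaled to controls: 0 for no effect and ±100 for the full control effect; nearly all actives have a fitted effect of over 35% in size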); details: purified USP1/UAF1, Ub-rhodamine cleavage fluorescence; series mostly up to 114 µM
How it was run: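 Kinetic fluorescence assay: 1nM USP1/UAF1, 15 min compound preincubation, then 150nM Ub-Rho; 480/540 nm.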

[16] = measured here: cell count channel max response
[17] = measured here: lipid channel max response

Chain of Ubiquitin carboxyl-terminal hydrolase 1 (Homo sapiens) (O94782 whole entry, looked up): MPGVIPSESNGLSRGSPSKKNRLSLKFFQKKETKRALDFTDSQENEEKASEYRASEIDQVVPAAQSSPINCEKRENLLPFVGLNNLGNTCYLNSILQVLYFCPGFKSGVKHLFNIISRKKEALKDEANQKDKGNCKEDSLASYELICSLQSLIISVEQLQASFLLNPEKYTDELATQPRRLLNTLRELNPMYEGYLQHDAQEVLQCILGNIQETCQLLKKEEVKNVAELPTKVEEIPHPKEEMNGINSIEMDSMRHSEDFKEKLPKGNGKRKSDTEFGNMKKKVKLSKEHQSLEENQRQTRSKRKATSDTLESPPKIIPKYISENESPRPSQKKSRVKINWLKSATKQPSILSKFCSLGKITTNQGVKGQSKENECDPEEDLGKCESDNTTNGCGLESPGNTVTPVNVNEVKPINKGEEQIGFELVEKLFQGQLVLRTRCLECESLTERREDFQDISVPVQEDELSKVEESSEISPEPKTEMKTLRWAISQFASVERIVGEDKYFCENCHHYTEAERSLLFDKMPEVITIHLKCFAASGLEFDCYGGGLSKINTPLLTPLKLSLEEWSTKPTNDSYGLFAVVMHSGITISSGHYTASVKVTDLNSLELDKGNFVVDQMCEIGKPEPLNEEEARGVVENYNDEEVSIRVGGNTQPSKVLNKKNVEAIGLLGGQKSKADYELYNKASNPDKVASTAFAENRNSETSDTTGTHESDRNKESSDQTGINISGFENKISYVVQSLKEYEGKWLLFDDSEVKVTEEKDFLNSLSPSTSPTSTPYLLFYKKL
Chain of Glucocorticoid receptor (Homo sapiens) (P04150 whole entry, looked up, the tested form may be a part): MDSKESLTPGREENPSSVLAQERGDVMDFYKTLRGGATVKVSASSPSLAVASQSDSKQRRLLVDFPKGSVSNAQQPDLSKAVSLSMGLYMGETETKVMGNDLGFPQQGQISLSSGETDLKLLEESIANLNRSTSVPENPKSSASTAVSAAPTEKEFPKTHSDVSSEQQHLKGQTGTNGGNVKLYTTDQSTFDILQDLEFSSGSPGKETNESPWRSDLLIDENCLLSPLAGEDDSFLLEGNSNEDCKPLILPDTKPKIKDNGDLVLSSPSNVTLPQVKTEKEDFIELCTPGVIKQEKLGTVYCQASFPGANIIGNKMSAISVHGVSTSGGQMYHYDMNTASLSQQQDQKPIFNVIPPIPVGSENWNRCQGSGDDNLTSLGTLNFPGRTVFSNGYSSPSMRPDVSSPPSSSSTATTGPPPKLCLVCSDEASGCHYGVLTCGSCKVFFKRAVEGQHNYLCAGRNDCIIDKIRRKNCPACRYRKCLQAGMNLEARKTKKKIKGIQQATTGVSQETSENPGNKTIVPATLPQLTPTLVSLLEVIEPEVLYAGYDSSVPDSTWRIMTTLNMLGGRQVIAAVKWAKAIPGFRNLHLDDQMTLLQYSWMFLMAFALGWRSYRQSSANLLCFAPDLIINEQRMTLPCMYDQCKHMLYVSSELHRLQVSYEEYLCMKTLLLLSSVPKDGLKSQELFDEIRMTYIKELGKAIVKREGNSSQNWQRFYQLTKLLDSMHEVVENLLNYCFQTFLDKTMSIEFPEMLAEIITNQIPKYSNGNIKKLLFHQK
Chain of Cytochrome P450 1A2 (Homo sapiens) (P05177 whole entry, looked up): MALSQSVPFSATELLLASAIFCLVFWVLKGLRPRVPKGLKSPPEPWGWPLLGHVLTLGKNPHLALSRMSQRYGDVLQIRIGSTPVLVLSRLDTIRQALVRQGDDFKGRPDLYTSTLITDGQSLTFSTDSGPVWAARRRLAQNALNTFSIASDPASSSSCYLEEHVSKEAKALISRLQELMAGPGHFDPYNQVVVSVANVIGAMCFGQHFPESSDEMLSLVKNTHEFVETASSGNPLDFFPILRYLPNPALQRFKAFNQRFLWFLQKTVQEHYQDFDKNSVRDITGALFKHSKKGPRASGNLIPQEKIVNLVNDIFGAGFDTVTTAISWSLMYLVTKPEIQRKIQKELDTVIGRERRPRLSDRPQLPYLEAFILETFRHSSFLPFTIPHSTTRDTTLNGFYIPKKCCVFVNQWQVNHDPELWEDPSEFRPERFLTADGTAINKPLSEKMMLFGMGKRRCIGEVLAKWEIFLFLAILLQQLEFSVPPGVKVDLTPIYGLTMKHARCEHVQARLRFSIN
Chain of 3',5'-cyclic-AMP phosphodiesterase 4B (Homo sapiens) (Q07343 whole entry, looked up): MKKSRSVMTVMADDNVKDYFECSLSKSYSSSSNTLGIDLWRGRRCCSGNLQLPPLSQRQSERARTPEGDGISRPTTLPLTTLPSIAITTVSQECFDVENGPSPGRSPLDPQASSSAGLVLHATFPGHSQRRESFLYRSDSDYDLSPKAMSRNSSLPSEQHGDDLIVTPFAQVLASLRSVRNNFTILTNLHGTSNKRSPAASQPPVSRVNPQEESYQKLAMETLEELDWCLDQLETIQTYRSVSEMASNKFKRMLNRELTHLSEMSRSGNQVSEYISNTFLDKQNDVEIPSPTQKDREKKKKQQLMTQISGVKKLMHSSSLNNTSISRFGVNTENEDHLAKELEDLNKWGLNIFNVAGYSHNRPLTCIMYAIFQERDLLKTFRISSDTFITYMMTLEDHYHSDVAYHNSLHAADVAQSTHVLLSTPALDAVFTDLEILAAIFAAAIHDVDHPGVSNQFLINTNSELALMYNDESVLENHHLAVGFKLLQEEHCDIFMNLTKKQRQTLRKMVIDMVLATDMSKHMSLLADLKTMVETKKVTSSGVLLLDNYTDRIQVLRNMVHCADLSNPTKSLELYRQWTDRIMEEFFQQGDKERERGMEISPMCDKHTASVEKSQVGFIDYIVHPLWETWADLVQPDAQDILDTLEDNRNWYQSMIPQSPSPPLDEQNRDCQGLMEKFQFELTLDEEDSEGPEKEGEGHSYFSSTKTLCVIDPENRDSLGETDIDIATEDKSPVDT
Chain of Cytochrome P450 3A4 (Homo sapiens) (P08684 whole entry, looked up): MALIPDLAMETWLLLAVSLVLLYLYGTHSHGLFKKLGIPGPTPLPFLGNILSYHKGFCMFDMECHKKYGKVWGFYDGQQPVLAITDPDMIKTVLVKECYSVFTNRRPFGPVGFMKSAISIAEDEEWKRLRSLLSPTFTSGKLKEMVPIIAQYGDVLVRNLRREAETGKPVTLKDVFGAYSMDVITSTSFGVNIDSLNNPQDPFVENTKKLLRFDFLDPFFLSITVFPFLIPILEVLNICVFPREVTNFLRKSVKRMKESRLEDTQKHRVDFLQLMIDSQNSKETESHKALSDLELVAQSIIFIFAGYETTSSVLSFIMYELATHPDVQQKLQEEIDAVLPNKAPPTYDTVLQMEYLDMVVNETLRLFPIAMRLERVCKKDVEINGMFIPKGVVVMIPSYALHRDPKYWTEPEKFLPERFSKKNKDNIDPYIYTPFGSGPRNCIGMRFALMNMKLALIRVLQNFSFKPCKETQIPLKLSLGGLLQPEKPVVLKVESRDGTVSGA
Chain of Voltage-gated inwardly rectifying potassium channel KCNH2 (Homo sapiens) (Q12809 whole entry, looked up): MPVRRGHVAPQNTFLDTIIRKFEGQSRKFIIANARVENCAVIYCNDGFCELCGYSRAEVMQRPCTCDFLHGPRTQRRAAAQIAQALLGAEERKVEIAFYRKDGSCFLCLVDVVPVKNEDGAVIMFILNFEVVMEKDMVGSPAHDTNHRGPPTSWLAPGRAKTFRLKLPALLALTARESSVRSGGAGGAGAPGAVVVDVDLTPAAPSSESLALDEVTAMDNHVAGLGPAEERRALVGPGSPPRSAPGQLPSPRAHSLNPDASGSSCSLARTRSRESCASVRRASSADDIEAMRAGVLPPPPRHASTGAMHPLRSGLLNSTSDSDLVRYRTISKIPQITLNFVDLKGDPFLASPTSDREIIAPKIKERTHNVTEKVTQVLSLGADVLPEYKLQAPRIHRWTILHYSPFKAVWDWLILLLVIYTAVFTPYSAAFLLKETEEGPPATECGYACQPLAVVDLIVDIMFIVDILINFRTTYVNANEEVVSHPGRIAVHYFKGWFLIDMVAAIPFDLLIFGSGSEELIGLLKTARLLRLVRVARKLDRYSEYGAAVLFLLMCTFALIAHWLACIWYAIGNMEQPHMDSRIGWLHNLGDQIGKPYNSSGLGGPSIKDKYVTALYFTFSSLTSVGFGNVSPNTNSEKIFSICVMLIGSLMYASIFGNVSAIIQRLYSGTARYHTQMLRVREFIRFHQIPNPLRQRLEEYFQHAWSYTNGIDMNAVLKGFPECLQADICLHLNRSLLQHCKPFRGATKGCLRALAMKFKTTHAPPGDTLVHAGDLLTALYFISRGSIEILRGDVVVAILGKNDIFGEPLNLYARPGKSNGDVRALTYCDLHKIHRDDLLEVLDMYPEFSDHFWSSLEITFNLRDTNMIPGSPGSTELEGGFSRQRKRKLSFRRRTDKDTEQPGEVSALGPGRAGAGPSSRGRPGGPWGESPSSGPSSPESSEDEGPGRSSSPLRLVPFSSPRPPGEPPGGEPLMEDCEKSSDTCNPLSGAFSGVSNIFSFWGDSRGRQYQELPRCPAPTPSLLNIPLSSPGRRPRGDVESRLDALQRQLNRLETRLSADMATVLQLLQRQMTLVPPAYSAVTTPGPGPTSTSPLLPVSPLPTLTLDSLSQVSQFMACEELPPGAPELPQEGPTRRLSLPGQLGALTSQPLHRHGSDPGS

Structure (SMILES)	activity change, negative = inhibition ([1]; at 57.5 µM (top of the series))	max response [1, 16]	max response [1, 17]	Potency [2]	outcome [3]	Potency [4]	outcome [5]	Potency [6]	outcome [7]	Potency [8]	outcome [9]	activity change, negative = inhibition ([10]; at 17.2 µM (top of the series))	Potency [11]	Potency [12]	activity change, negative = inhibition ([1]; at 25.7 µM (top of the series))	activity, negative = inhibition ([13]; parasite line A)	activity, negative = inhibition ([13]; parasite line B)	activity change, negative = inhibition ([10]; at 38 µM (top of the series))	Potency [14]	Potency [15]
CC(C)[C@@]1(NC(=O)[C@@H]2C[C@@H]3c4cccc5[nH]cc(c45)C[C@H]3N(C)C2)O[C@@]2(O)C3CCCN3C(=O)[C@H](Cc3ccccc3)N2C1=O (stereo partly drawn)	-0.282% (inactive)	-13.2%	-14.4%	inactive																
O=C(Nc1cccc(F)c1)N1CCCC2(CCN(C(=O)Oc3ccccc3)CC2)C1					inactive	10 µM (active)	inactive	> 46 µM (inactive)	inactive	inactive	inactive									
CCNC[C@H](O)c1cccc(O)c1		-11.3%	-12.3%		inactive	inactive	inactive	> 20.6 µM (inactive)				-13.2% (inactive)	> 20.6 µM (inactive)	inactive	-1.26% (inactive)	-4.47% (inactive)	2.63% (inactive)			
C[C@]12CC[C@H](O)C[C@@H]1CC[C@H]1[C@H]2CC[C@]2(C)C(=O)CC[C@@H]12		-9.77% and -5.73% and -17.9%	-12.1% and -8.44% and -22.6%		inactive	inactive	inactive	> 46 µM (inactive) and > 20.6 µM (inactive)	inactive	inactive		4.61% (inactive) and 4.01% (inactive) and -7.96% (inactive)	> 46 µM (inactive) and > 20.6 µM (inactive)	inactive	-2.44% (inactive) and -2.6% (inactive) and -5.42% (inactive)			8.64% (inactive)	inactive	inactive
C[C@@]12CC[C@H]3[C@@H](CC[C@@H]4C[C@H]5S[C@H]5C[C@]43C)[C@H]1CC[C@H]2O		-19.3%	-23.9%		inactive	0.0251 µM (active)	inactive	> 20.6 µM (inactive)	inactive	inactive		-8.3% (inactive)	> 20.6 µM (inactive)	inactive	-4.67% (inactive)	2.41% (inactive)	1.96% (inactive)			inactive
